Measurements taken from PubChem BioAssay (NCI).
Where “and” joins values, the source holds several entries; their conditions need not be identical. Equal entries are not always repeated. Compounds without any hit were thinned out: in the full panel of roughly 83,000, 20% have a hit.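 Results are percent growth after 48 hours of single-concentration exposure. 100 means growth as in untreated cells, lower positive values show inhibition; negative values down to -100 show cell death.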 Calls of active or inactive are those of the source.

System: OVCAR-3 ovarian
Experiment: NCI-60 one-dose screen, 48 h (100 = growth as untreated, 0 = no growth, -100 = all killed)
Conditions: 10 µM
Protocol: Growth inhibition of the OVCAR-3 human tumor cell line is measured as a screen for anti-cancer activity. Cells are grown in 96 well plates and exposed to the test compound for 48 hours. Compounds are tested at a single concentration, which is 10^-5 M for most compounds. The reported endpoint is percent growth (GI% or GIPRCNT), where numbers from 0 - 100% represent growth inhibition, and numbers from -100% - 0 represent cell death. For example, a value of 40 represents 60% growth inhibition. A value of 0 means no net growth occurred over the course of the experiment. A value of -40 indicates 40% of cells at the beginning of the experiment died by the end of the experiment. A value of -100 means all cells are dead at the end of the experiment.
NCI-60 Human Tumor Cell Lines Screen was performed using the standard one-dose NCI protocol, which is described in more detail at https://dtp.cancer.gov/discovery_development/nci-60/default.htm.
Compounds with GIPRCNT values below 10 were considered active. Activity score was based on GIPRCNT using the following formula: […]
Score is 0 for GIPRCNT values of 100 or above, 50 for GIPRCNT values of 0, and 100 for GIPRCNT values of -100.

Compound	growth
S=C(SSC(=S)N1CCCCC1)N1CCCCC1	105% (inactive)

Same assay, conditions: 10 µM unless noted

Compound	growth
O=C1c2ccccc2C(=O)C(Cl)C1Cl (stereo not given)	-75.2% (active)
CC[C@@]1(O)C[C@H](OC2CC(N(C)C)C(O)C(C)O2)c2c(O)c3c(c(O)c2[C@H]1OC1CC(N(C)C)C(O)C(C)O1)C(=O)c1cccc(O)c1C3=O (stereo not given in full)	1.09% (active)
COc1ccccc1/C=C(/C)[N+](=O)[O-]	78.2% (inactive) and 101% (inactive)
CCC1(O)CC(OC2CC(N(C)C)C(OC3CC4OC5CC(=O)C(C)OC5OC4C(C)O3)C(C)O2)c2c(cc3c(c2O)C(=O)c2c(O)ccc(O)c2C3=O)C1C(=O)OC (stereo not given)	4.8% (active)
Cc1cc(N=Nc2ccccc2C)ccc1N	73.2% (inactive)
CCC(=O)OC1CCn2c1nc1c2C(=O)C(C)=C(N2CC2)C1=O (stereo not given)	-18.5% (active)
CC1=C2C(=O)[C@H]3[C@@H](CC=C4C[C@@H](O)CC[C@@]43C)[C@@H]2CC[C@]12O[C@@H]1C[C@H](C)CN[C@H]1[C@H]2C	140% (inactive)
CC[C@](O)(C(=O)O)c1cc2n(c(=O)c1CO)Cc1cc3ccccc3nc1-2	-42.3% (active)
COC1=C(C)C(=O)C2=C(C1=O)C(CO)N1C(C#N)C3CC4C(C1C2N1CCOC41)N3C (stereo not given)	-18.7% (active)
CC[C@@]1(O)C[C@H](OC2CC(N(C)C)C(OC3CC(O)C(OC4CCC(=O)C(C)O4)C(C)O3)C(C)O2)c2c(cc3c(c2O)C(=O)c2c(O)ccc(O)c2C3=O)[C@H]1C(=O)OC (stereo not given in full)	0.51% (active)
Cc1ccc(C(=O)OC(C(=O)O)C(OC(=O)c2ccc(C)cc2)C(=O)O)cc1 (stereo not given) (tested in a mixture with another compound)	44.5% (inactive)
Cc1c(N)nc([C@H](CC(N)=O)NC[C@H](N)C(N)=O)nc1C(=O)N[C@H](C(=O)N[C@H](C)[C@@H](O)[C@H](C)C(=O)N[C@H](C(=O)NCCc1nc(-c2nc(C(=O)NCCC[S+](C)C)cs2)cs1)[C@@H](C)O)C(OC1OC(CO)C(O)C(O)C1OC1OC(CO)C(O)C(OC(N)=O)C1O)c1cnc[nH]1 (stereo not given in full)	83.5% [2.5 µM] (inactive)
Oc1cccc2cccnc12	-6.09% (active) and 105% (inactive) and 104% (inactive)
CC(=O)O[C@H]1C[C@@H]2OC3C=C(C)CCC3(C)[C@@]1(C)[C@@]21CO1 (stereo not given in full)	-17.6% (active) and -41.3% (active)
CCCCCCCCCCCC1CCCC(C)N1 (stereo not given)	90.9% (inactive)
NCCc1ccc(OCc2ccccc2)c(OCc2ccccc2)c1	88.3% (inactive)
C[C@H]1CCC/C=C/[C@@H]2C[C@H](O)C[C@H]2[C@H](O)/C=C/C(=O)O1	-37.4% (active)
COC1CC(CC2CCC(C)C(C(C)C(=O)O)O2)OC2(OC(C)(C3CCC(C)(C4OC(C5OC(O)(CO)C(C)CC5C)CC4C)O3)CC2C)C1C (stereo not given)	9.34% (active)
COc1cccc2c1cc([N+](=O)[O-])c1c(C(=O)O)cc3c(c12)OCO3	76.5% (inactive) and 103% (inactive)
COc1ccc(OC)c(/C=C/[N+](=O)[O-])c1	-59% (active)
CC[n+]1c(-c2ccccc2)c2cc(N)ccc2c2ccc(N)cc21	-0.305% (active)
CCOC(=O)C(NC(=O)C(Cc1ccc(N(CCCl)CCCl)cc1)NC(C)=O)C(C)C (stereo not given)	92.5% (inactive)
CC[C@@]1(O)C(=O)OCc2c1cc1n(c2=O)Cc2cc3ccccc3nc2-1	-34% (active)
CC1=C(CO)C2=C(C)C3(CC3)[C@@](C)(O)C(=O)C2=C1	-1.49% (active)
CN1CCN(c2ccc([N+](=O)[O-])c3no[n+]([O-])c23)CC1	-88.8% (active)
Oc1cc[c]([Hg][Cl])cc1	91% (inactive)
C[C@]12CC[C@H](O)CC1=CC[C@@H]1[C@@H]2CC[C@]2(C)C(=O)CC[C@@H]12	90.6% (inactive)
CO[C@H](/C(C)=C/C=C/C(C)=C/c1coc(C)n1)[C@H](C)[C@H]1C[C@@H](O)[C@@]2(C)O[C@H]2/C=C/[C@@H](C)[C@@H]2C[C@@H](CC(=O)O2)C[C@H]2O[C@@H]2C(=O)O1	-36.3% (active)

Same assay, conditions: 100 µM

Compound	growth
S=C(SSC(=S)N1CCCCC1)N1CCCCC1	-68.7% (active)
